# Like-named read-outs stand apart in the source and are kept apart here. About 3,200 (25%) of roughly 13,000 compounds showed an effect of 50% or more. The list shows a part of the results. Peptide text beside a SMILES is read from it. * marks the point of attachment. Octanoyl = CCCCCCCC(=O)*
# Tested on: P. falciparum stage V gametocytes
# Design: BacTiter-Glo ATP luminescence viability of purified stage V gametocytes in 384-well plates, per cent inhibition versus DMSO
# Conditions: 48 h, 5 µM, inhibitor
SMILES,% Inhibition [%],% Inhibition (% Inhibition) [%]
O=C(Nc1ccccc1)N(Cc1cccc(-c2cccc(CNCc3ccc4c(c3)OCO4)c2)c1)C1CCN(Cc2ccccc2)CC1 [TCMDC-140590],57.66,
CC(C)c1sc(N2CCN(C)CC2)nc1C(=O)NCCc1ccc(Br)cc1 [TCMDC-134294],2.102,
Cc1cc(C2CCN(CCCCNC(=O)c3ccc(-c4ccc(C(F)(F)F)cc4)cc3)CC2)c(C)cc1OCC(N)=O [TCMDC-138800],4.975,
CCCC(CNCc1cccc(I)c1)CNc1cc(=O)c2ccccc2[nH]1 (stereo not drawn) [TCMDC-139433],23.15,
CCN1CCN(c2cc(C)c3cc(NC(=O)c4ccc(OC)c(OC)c4)ccc3n2)CC1 [TCMDC-123598],74.46,
O=c1cc(NCCCNCc2[nH]c3cc(Cl)ccc3c2Cl)[nH]c2ccccc12 [TCMDC-139966],-23.52,
COc1cc(CNCCCNc2nc3ccsc3c(=O)[nH]2)c2[nH]cc(Cl)c2c1 [TCMDC-140349],-35.52,
Cc1ccc([S+]([O-])Cc2ccc(Cl)cc2)cc1 (stereo not drawn) [TCMDC-131393],8.887,
CC(C)(c1ccccc1)c1ccc(O)c(CN2CCOCC2)c1 [TCMDC-124276],-17.17,
Nc1ccnc(N2CCC(CCOc3cc(C(F)(F)F)nc4c(C(F)(F)F)cccc34)CC2)c1 [TCMDC-141364],15.98,
CCCCSc1ccc2nc(-c3c[nH]c4ccc(C#N)cc34)cn2c1 [TCMDC-134704],-54.07,
CCCCCc1cc(O)c2c(c1)OC(C)(C)CC2C1=CCN(Cc2cnc3ccccc3c2)CC1 (stereo not drawn) [TCMDC-131418],-11.08,
Cc1ccc(Oc2ccccc2NC(=O)CCc2nc3ccccc3c(=O)[nH]2)cc1 [TCMDC-125459],59.46,
c1ccc(CCNCc2ccc(-c3ccc(CNCc4ccc5c(c4)OCO5)cc3)nc2)cc1 [TCMDC-141648],21,
COc1cc(CCNC(=O)Cc2ccc3ccccc3c2)ccc1OCc1ccccc1 [TCMDC-137227],57.44,
CN(C)CCNc1cc(-c2cccnc2)nc(-c2ccncc2)n1 [TCMDC-125595],-4.49,
CCn1c(-c2nonc2N)nc2cnc(Oc3cccc(NC(=O)c4ccc(OCCN5CCCC5)cc4)c3)cc21 [TCMDC-135776],8.365,
CSc1nnc2n(Cc3ccccc3)c(=O)c3c(n12)-c1ccccc1CC31CCCCC1 [TCMDC-125076],-1.112,
Cc1nc(N)nc(N)c1OCc1ccc(Cl)c(Cl)c1 [TCMDC-131718],-2.553,
CC(C)(C)c1ccc(NC(=O)Nc2ccc(Cn3ncc(N4CCCNCC4)c(Cl)c3=O)cc2)cc1 [TCMDC-133314],-23.28,
OC(CNC1CCCCCCC1)c1ccc(Cl)c(Cl)c1 (stereo not drawn) [TCMDC-141991],-9.212,
Oc1cc(Nc2ccnc3cc(-c4cccc(CN5CCCCC5)c4)ccc23)c(F)cc1Cl [TCMDC-138433],38.27,

SMILES,% Inhibition [%],% Inhibition (% Inhibition) [%]
COc1ccc2nc(N)nc(C)c2c1 [TCMDC-123907],15.32,
Cc1cc(C(F)(F)F)cc(-n2ncc(-c3ccc(C(=O)NCc4ccccc4N)cc3)c2N)n1 [TCMDC-136658],-13.23,
CCOC(=O)COc1cccc(CNc2ccc3nc(N)nc(N)c3c2)c1 [TCMDC-137822],100.9,
Cc1cc(N[C@@H](Cc2ccccc2)C(=O)NCc2cccc(F)c2)nc(NCCCOC(C)C)n1 [TCMDC-134822],52.41,
COc1ccc2c(CNCCCCCCNCc3c(OC)ccc4cc(OC)ccc34)c(OC)ccc2c1 [TCMDC-137300],117.1,
CNCc1ccc(CN(C)c2nc(N)c3cc(OC)c(OC)cc3n2)cc1 [TCMDC-131896],48.14,
Cc1cc(CNCCCCCCNCc2cccc([N+](=O)[O-])c2)ccc1O [TCMDC-140413],32.63,
CCCNCc1ccc(-c2ccc(CN(CCOC)C(=O)c3cccc(C#N)c3)cc2)nc1 [TCMDC-141538],90.8,
CCc1cc(N2CCN(c3ccccc3F)CC2)nc(SCc2ccc(C(=O)NC3CC3)o2)n1 [TCMDC-124808],29.7,
CCCCCCCC(=O)N[C@@H](Cc1ccccc1)C(=O)N[C@H](C(=O)O)C(C)C [TCMDC-139536] (Octanoyl-Phe-Val-OH),1.099,
Nc1c2c(nc3ccc(NC(=O)c4ccccc4)cc13)CCCC2 [TCMDC-139043],28.63,
COc1ccc(CCN(C)CCOc2ccc(NC(=O)COc3ccc4sc5ccccc5c(=O)c4c3)cc2)cc1OC [TCMDC-132111],31.27,
CC1(C)CCCN(c2ncc(-c3cccc(CNCc4ccccc4O)c3)cn2)C1 [TCMDC-133139],32.42,
O=C(NC1CC1)c1ccc(N2CCC(Cc3ccccc3)CC2)nc1 [TCMDC-134591],24.62,
CCC(CC(NCCCCNC(=O)c1ccc(NC(=O)c2ccc(Cl)cc2)cc1)c1ccccc1)c1ccccc1OC (stereo not drawn) [TCMDC-138579],,48.18
CCCC1(NC[C@@H](O)[C@H](Cc2ccccc2)NC(=O)c2cc(NCC)cc(N3CCCCS3(=O)=O)c2)CCCC1 [TCMDC-135261],38.92,
O=C(O)C(F)(F)F.c1ccc(CNCc2ccc(-c3ccc(-c4nc5ccccc5[nH]4)cc3)cc2)cc1 [TCMDC-132711],-28.39,
CC(Cc1ccc(NC(=O)[C@@H](C)NCCc2cccc(Cl)c2)cc1)NCCc1cccc(Cl)c1 (stereo partly drawn) [TCMDC-139831],101.6,
CC1CCCCN1Cc1cccc(-c2c[nH]c3nc(NC4CCCC4)ncc23)c1 (stereo not drawn) [TCMDC-133776],-28.36,
O=C1C(c2ccccc2)=C(Nc2cccc([N+](=O)[O-])c2)c2ccccc21 [TCMDC-125484],25.85,
O=C(O)c1ccc2nc(-c3ccccn3)c(-c3ccccn3)nc2c1 [TCMDC-123820],-4.631,
O=C(NCC1CCC(C(=O)NCc2cccc(C(F)(F)F)c2)CC1)c1ccc(O)c(-c2ccc(Cl)c(Cl)c2)c1 (stereo not drawn) [TCMDC-140886],8.372,

SMILES,% Inhibition [%],% Inhibition (% Inhibition) [%]
Cc1ccc(C(CC(=O)Nc2nccs2)c2ccc(OC(C)C)cc2)cc1 (stereo not drawn) [TCMDC-124467],72.01,
CNc1ccc(CNCc2ccc(-c3ccc(-c4nc5ccc(F)cc5[nH]4)cc3)cc2)cc1 [TCMDC-132980],-78.33,
CCC(C)NCc1c(O)ccc2c(CNC(C)CC)c(O)ccc12 (stereo not drawn) [TCMDC-137585],-26.38,
COc1cc(N)cc2sc(N)nc12 [TCMDC-124235],-47.26,
Cc1nnsc1C(=O)Nc1cccc(-c2ccc(-c3nc4ccc(F)cc4[nH]3)cc2)c1 [TCMDC-137082],79.62,
O=C(NCC1CCC(CNCCCc2ccccc2)CC1)Nc1ccc(Cl)c(Cl)c1 (stereo not drawn) [TCMDC-140705],-6.849,
COc1cccc2c(O)c(CNC3CCCCC3)ccc12 [TCMDC-137595],11.64,
CN1CCN(c2cc(NC(=O)c3ccc(-c4ccc(Cl)cc4)cc3)ccc2Cl)CC1 [TCMDC-138671],-15.54,
CCCc1cc(NC2CCN(C)CC2)nc(Nc2ccc(C)cc2)n1 [TCMDC-134003],32.47,
Cc1cc(N(C)C)nc(Nc2ccc(NC(=O)c3ccccc3C)cc2)n1 [TCMDC-124729],-17.39,
CCC[C@@H]([C@@H](CC(C)C)C(=O)N[C@@H](CCCCNC(=O)c1ccccn1)C(=O)Nc1nccs1)N(O)C=O [TCMDC-137550],43.83,
N=C1c2ccccc2CN1CC(=O)c1ccc(Cl)c(Cl)c1 [TCMDC-123783],-26.95,
Nc1c2ccccc2nc2ccc(-c3ccccc3)cc12 [TCMDC-132030],118.4,
CCN(CC)CCN(Cc1ccc(-c2ccc(C(F)(F)F)cc2)cc1)C(=O)Cn1nc(-c2ccc(C(F)(F)F)cc2)ccc1=O [TCMDC-141575],69.38,
N#Cc1ccc(C=Cc2nccc3c2[nH]c2ccccc23)cc1 [TCMDC-124483],-0.1389,
CCOc1cccc(C(=O)Nc2cccc(CN3CCCN(Cc4ccc(O)cc4)CC3)c2)c1 [TCMDC-141862],17.88,
COc1ccc2c(c1)CC(CNC[C@H](O)c1cccc(Cl)c1)CC2 (stereo partly drawn) [TCMDC-131994],-12.5,
COc1ccc2nccc([C@@H](O)CN3CCC(NCc4cc5ccccc5nn4)CC3)c2c1 [TCMDC-140972],-3.79,
Cc1nc(-c2cccc(Nc3ccnc4cc(-c5nccs5)ccc34)c2)no1 [TCMDC-138334],113.3,
NC(N)=NN=CC(=O)Nc1ccc(Cl)c(Cl)c1 [TCMDC-137466],-3.448,
Cc1cc(NCCC(=O)NCc2cccc(F)c2)nc(NCCc2ccc(F)cc2)n1 [TCMDC-134781],71.46,
CC(NC(C)(C)C)C(O)c1ccc(Cl)c(C(F)(F)F)c1 (stereo not drawn) [TCMDC-137910],-2.927,
